# Results from PubChem BioAssay AID1465 (SRMLSC, 2008).
# In all, about 220,000 compounds went through this assay and about 160 (0.073%) were called active.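 Rule for the calls: active = fold induction of absorbance versus untreated yeast above a set limit, then at least 30% activation at any dose in follow-up; inconclusive = repeats straddling the limit, or above it without dose testing; inactive = fold induction below the set limit.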 Only a sample is shown. Measured potencies and affinities stand elsewhere.
# Assay: enhancers of respiration in Yfh1-depleted yeast, dose response, Friedreich's ataxia, plus single-dose screen (AID 1465)
# Conditions: S. cerevisiae Yfh1-off respiration, WST-1 reduction, 72 h; at 50 µM; stronger effect = higher value
row,SMILES,fold induction
1,CCOC(=O)C1=C(Cc2ccc(Cl)cc2)C(=O)c2ccccc2C1=O,1.27 (inactive)
2,CCOC(=O)C1=C(Cc2ccc(C)cc2)C(=O)c2ccccc2C1=O,1.29 (inactive)
3,CCNS(=O)(=O)c1ccc(NC(=O)Nc2ccccc2OC)cc1,1.1 (inactive)
4,Cc1nc2c(C)cccn2c1/C(O)=C1\C(=O)C(=O)N(CCN(C)C)C1c1ccncc1 (stereo not drawn),1.11 (inactive)
5,COc1ccccc1N1CCN(Cc2cc(Br)c(O)c3ncccc23)CC1,0.74 (inactive)
6,Oc1ccc(CN2CCCCC2)c2cccnc12,0.69 (inactive)
7,Oc1ccc(CN2CCN(Cc3ccccc3)CC2)c2cccnc12,1.36 (inactive)
8,Oc1ccc(CN2CCN(c3ccccc3)CC2)c2cccnc12,0.91 (inactive)
9,CCOc1ccc(C(=O)NCC(=O)OCc2c(F)cccc2Cl)cc1,1.18 (inactive)
10,CCNC(=S)N(Cc1ccc(OC)cc1)C1CC(=O)N(c2ccc(OCC)cc2)C1=O (stereo not drawn),0.92 (inactive)
11,NC(=S)Nc1ccccc1Br,1 (inactive)
12,Cc1ccc(/C=N/NC(=O)CN2CCN(Cc3ccccc3Cl)CC2)o1,0.97 (inactive)
13,N#C/C(=N\Nc1ccc(Cl)cc1)C(=O)c1ccccc1,0.82 (inactive)
14,Cc1c(N/C=C/C(=O)c2ccc(Cl)cc2)c(=O)n(-c2ccccc2)n1C,1 (inactive)
15,CCOC(=O)/C(C#N)=N/Nc1c(C)n(C)n(-c2ccccc2)c1=O,1 (inactive)
16,COC(=O)C(=NNc1c(C)n(C)n(-c2ccccc2)c1=O)C(=O)OC,1 (inactive)
17,Cc1c(NC=C(C#N)C#N)c(=O)n(-c2ccccc2)n1C,0.95 (inactive)
18,Cc1c(NN=C(C#N)C#N)c(=O)n(-c2ccccc2)n1C,0.98 (inactive)
19,O=C(c1cc2c(s1)CCCC2)N1CCN(S(=O)(=O)c2ccccc2C(F)(F)F)CC1,0.91 (inactive)
20,CCC(C)/C(C)=N/NC(=O)c1cn(-c2ccccc2)nc1-c1ccccc1 (stereo not drawn),0.83 (inactive)
21,O=C(O)CC(NC(=O)Cc1ccc([N+](=O)[O-])cc1)c1ccc2c(c1)OCO2 (stereo not drawn),1 (inactive)
22,Cc1ccc(-c2cc3nc(-c4ccccc4)cc(N4CCC5(CC4)OCCO5)n3n2)cc1,0.98 (inactive)
23,O=C(Nc1ccon1)c1cccc(C(F)(F)F)c1,0.98 (inactive)
24,C[C@@H]1Cc2c(O)c(O)cc(O)c2C(=O)O1,1.07 (inactive)
25,COc1c(O)cc2c(c1O)C(=O)CC(c1ccccc1)O2 (stereo not drawn),0.86 (inactive)

row,SMILES,fold induction
1,Cc1cc2cc(C(c3nnnn3Cc3ccco3)N3CCCCC3)c(=O)[nH]c2cc1C (stereo not drawn),0.99 (inactive)
2,COc1ccc(OC)c(N2C(=O)CC(Cc3ccc(C)cc3)C2=O)c1 (stereo not drawn),0.84 (inactive)
3,N#C/C(C(=O)N1CCCCC1)=C1\Nc2ccccc2S1,0.81 (inactive)
4,COC1=C(c2ccccc2)C(=O)c2ccccc2C1=O,1.01 (inactive)
5,CC(=O)C1=C(c2ccc(Br)cc2)C(=O)c2ccccc2C1=O,0.86 (inactive)
6,COc1ccc(C/C(O)=C(\C#N)c2nc3ccccc3[nH]2)cc1OC,1.12 (inactive)
7,O=C(CC1(O)C(=O)Nc2ccccc21)c1ccc(-n2cnnn2)cc1 (stereo not drawn),1.11 (inactive)
8,CC1CCCC(NC(=O)c2ccc3c(=O)n(CC4CCCO4)c(=O)[nH]c3c2)C1C (stereo not drawn),1.02 (inactive)
9,CCC(=O)/C=C1/Sc2ccccc2N1CC,0.79 (inactive)
10,CCOC(=O)/C(=C/C=C1\Sc2ccccc2N1CC)C(C)=O,0.99 (inactive)
11,COC(=O)c1ccccc1NC(=O)Cn1ccnc1,1.02 (inactive)
12,O=[N+]([O-])c1ccc(O)c2ncccc12,1.17 (inactive)
13,CC(=O)NC(c1ccco1)c1ccc2cccnc2c1O (stereo not drawn),0.91 (inactive)
14,CCCC(=O)NC(c1ccco1)c1c(O)ccc2ccccc12 (stereo not drawn),0.99 (inactive)
15,CCC(=O)NC(c1cccs1)c1ccc2cccnc2c1O (stereo not drawn),0.88 (inactive)
16,CCCC(=O)NC(c1ccco1)c1cc(Cl)c2cccnc2c1O (stereo not drawn),0.7 (inactive)
17,CC(C)CC(=O)NC(c1cccs1)c1ccc2cccnc2c1O (stereo not drawn),0.99 (inactive)
18,O=C1CNC(=O)N1CC(=O)N1CCCc2ccccc21,1.04 (inactive)
19,COc1ccc(C)cc1S(=O)(=O)Nc1cc(Cl)ccc1Cl,0.94 (inactive)
20,OC(COc1ccc2ccccc2c1)CN1CCN(c2ccc(F)cc2)CC1 (stereo not drawn),0.93 (inactive)
21,COc1ccc(/C=C2\Sc3ccc(C(=O)NCc4cccnc4)cc3N(C)C2=O)cc1OC,1.1 (inactive)
22,c1csc(-c2nnc(N3CCOCC3)c3ccccc23)c1,1.39 (inactive)
23,Cc1c(Nc2ccc(C=O)cc2)c(=O)n(-c2ccccc2)n1C,1.09 (inactive)
24,Clc1ccc(-c2n[nH]c3c2CCC3)cc1Cl,0.777 (inactive)
25,CCC(=O)NNc1ncnc2c1cnn2C,1.06 (inactive)

row,SMILES,fold induction
1,CCOc1ccc(Oc2ccc(S(=O)(=O)N3CCOCC3)cc2N)cc1,1.12 (inactive)
2,CCc1nnc(NC(=O)CCC(=O)N2CCN(CCOc3ccc(C)cc3)CC2)s1,0.907 (inactive)
3,COc1ccc(NC(=S)NNc2ccc([N+](=O)[O-])cc2S(=O)(=O)Nc2ccc(C)cc2C)cc1,1.25 (inactive)
4,Cc1ccc(NC(=S)NNc2ccc([N+](=O)[O-])cc2S(=O)(=O)Nc2ccccc2C(=O)O)cc1C,1.09 (inactive)
5,O=C(O)CCc1nn2c3ccccc3nc2n(CCN2CCCCC2)c1=O,1.09 (inactive)
6,COc1cc2c(cc1NC(=O)C(C)OC(=O)/C=C/c1ccc(OC(F)F)cc1)oc1ccccc12 (stereo not drawn),1.12 (inactive)
7,COc1ccc(/C=N/NC(=O)c2cc(C)n(-c3ccccc3)c2C)cc1OC,0.99 (inactive)
8,Cc1cc(/C=N/NC(=O)c2ccccc2F)c(C)n1-c1ccccc1,1.02 (inactive)
9,Cc1ccc(CCCOC(=O)C[N+]2(C)CCOCC2)cc1,1.14 (inactive)
10,Cc1c(S(=O)(=O)N2CCN(C(c3ccccc3)c3ccccc3)CC2)c(=O)n(C)c(=O)n1C,1.25 (inactive)
11,CN1/C(=C\C=C2/SC(=S)NC2=O)C(C)(C)c2ccccc21,1.04 (inactive)
12,CN1/C(=C\C=O)C(C)(C)c2ccccc21,1.07 (inactive)
13,CC(C)n1c(SCC(=O)c2ccc3c(c2)OCCO3)nc2c1c(=O)n(C)c(=O)n2C,1.06 (inactive)
14,O=[N+]([O-])c1ccc(/C=N/Nc2nc(NCc3ccccc3)nc(N3CCOCC3)n2)cc1,1.08 (inactive)
15,O=[N+]([O-])c1cccc(/C=N/Nc2nc(NCc3ccccc3)nc(N3CCOCC3)n2)c1,1.03 (inactive)
16,CCCCN1C(=O)C2C(c3ccc(OC)cc3O)NC(CC(C)C)(C(=O)O)C2C1=O (stereo not drawn),0.99 (inactive)
17,COc1ccc(C(NC(=O)c2cccnc2)c2cc(Cl)c3cccnc3c2O)cc1OC (stereo not drawn),0.98 (inactive)
18,CCCC(=O)NC(c1ccc(OC)c(OC)c1)c1cc(Cl)c2cccnc2c1O (stereo not drawn),1.13 (inactive)
19,CCCC(=O)NC(c1ccc(OC)cc1)c1ccc2cccnc2c1O (stereo not drawn),0.96 (inactive)
20,CCCC(=O)NC(c1ccc2c(c1)OCO2)c1cc(Cl)c2cccnc2c1O (stereo not drawn),1.12 (inactive)
21,O=C(CS(=O)(=O)c1c[nH]c2ccccc12)N1CCCCCC1,1.02 (inactive)
22,CC(=NC1CC1)c1c(-c2ccccc2)[nH]n(-c2nc3ccccc3s2)c1=O,0.93 (inactive)
23,CCCc1cc(=O)n(-c2nc3ccccc3s2)[nH]1,1 (inactive)
24,Cc1ccc(S(=O)(=O)NCC(=O)OCc2ccccc2)cc1,0.97 (inactive)
25,COc1ccc(CN2C(=O)[C@H]3Cc4c([nH]c5ccccc45)C(C)(C)N3C2=O)cc1,0.81 (inactive)

row,SMILES,fold induction
1,CCC(=O)NC(/C=C/c1ccccc1)c1cc([N+](=O)[O-])c2cccnc2c1O (stereo not drawn),1.36 (inactive)
2,O=[N+]([O-])c1cc(Cl)c2cccnc2c1O,0.89 (inactive)
3,O=[N+]([O-])c1cc(Cl)c(O)c2ncccc12,1.15 (inactive)
4,CC(C)C(=O)NC(c1ccccc1)c1cc([N+](=O)[O-])c2cccnc2c1O (stereo not drawn),0.98 (inactive)
5,O=C(NNC(=O)c1cccnc1)Nc1cccc(Cl)c1Cl,0.89 (inactive)
6,Cc1cnccc1CN(C)Cc1nc(Cc2ccccc2Cl)no1,0.85 (inactive)
7,CCC1(C(=O)O)NC(c2cccc(OC)c2O)C2C(=O)N(c3ccccc3)C(=O)C21 (stereo not drawn),1.01 (inactive)
8,Cc1cc(C)n2nc(-c3sccc3-n3c(C)ccc3C)cc2n1,1.01 (inactive)
9,COc1ccc(CN2C3CCCC2CC(NC(=O)Nc2cccc(C)c2)C3)cc1 (stereo not drawn),0.96 (inactive)
10,Cc1ccc(C(=O)c2c(C)oc3c2C(=O)C(=O)c2ccccc2-3)cc1,1.18 (inactive)
11,Cc1oc2c(c1C(=O)O)C(=O)c1ccccc1C2=O,1.01 (inactive)
12,C=CCn1c(C)cc(C(=O)COc2ncnc3sccc23)c1C,0.88 (inactive)
13,COc1ccccc1N(CN1C(=O)c2ccccc2C1=O)C(=O)c1cccc(C)c1,0.82 (inactive)
14,O=C(CCCn1nnc2ccccc2c1=O)N[C@H](C(=O)O)c1ccccc1,1.02 (inactive)
15,O=C(O)c1cccc(NC(=S)N/N=C/c2cccnc2)c1,0.98 (inactive)
16,O=C(O)c1cccc(NC(=S)N/N=C/c2cccc(O)c2)c1,1.03 (inactive)
17,COc1c(Cl)cc(Cl)cc1C(=O)n1nc(C)cc1C,0.88 (inactive)
18,CCOC(=O)c1ccc(NNC(=O)CC)c([N+](=O)[O-])c1,1.03 (inactive)
19,CNc1nc2c(c(=O)[nH]c(=O)n2C)n1CCOC,1.02 (inactive)
20,O=C1NC(=O)/C(=C/c2ccc(N3CCOCC3)o2)N1,1.01 (inactive)
21,O=C1NC(=O)/C(=C\c2ccc(N3CCOCC3)o2)N1,0.97 (inactive)
22,COc1ccccc1C(CC(=O)N1CCCC1)c1ccc2c(c1)OCO2 (stereo not drawn),0.99 (inactive)
23,NNC(=O)CCc1c[nH]c2ccccc12,0.93 (inactive)
